JMJD2A Tudor inh – JMJD2A Tudor domain (human) inhibition; O75164; AlphaScreen JMJD2A-Tudor / H3K4me3 peptide binding; Potency, µM (series often up to 114 µM), without a hit: at the top dose activity change, negative = inhibition, most hits filed as inhibitors; hit rate 4.4% among 390,000; further: on the % scale 0 is the no-effect control and ±100 the full control effect; nearly all actives have a fitted effect of over 50% in size
PLK1 PBD block – PLK1 (human) polo-box domain binding inhibition. P53350. Plk1 PBD binding of FITC phosphopeptide, fluorescence polarization. Potency, µM, for the others: max response, negative = inhibition, actives largely listed as inhibitors. hit rate 2.8% among 360,000. AID 720504; further: series mostly up to about 57 µM; on the % scale 0 is the no-effect control and ±100 the full control effect; nearly all actives have a fitted effect of over 65% in size
Target sequence (P53350 whole entry, looked up, the tested form may be a part): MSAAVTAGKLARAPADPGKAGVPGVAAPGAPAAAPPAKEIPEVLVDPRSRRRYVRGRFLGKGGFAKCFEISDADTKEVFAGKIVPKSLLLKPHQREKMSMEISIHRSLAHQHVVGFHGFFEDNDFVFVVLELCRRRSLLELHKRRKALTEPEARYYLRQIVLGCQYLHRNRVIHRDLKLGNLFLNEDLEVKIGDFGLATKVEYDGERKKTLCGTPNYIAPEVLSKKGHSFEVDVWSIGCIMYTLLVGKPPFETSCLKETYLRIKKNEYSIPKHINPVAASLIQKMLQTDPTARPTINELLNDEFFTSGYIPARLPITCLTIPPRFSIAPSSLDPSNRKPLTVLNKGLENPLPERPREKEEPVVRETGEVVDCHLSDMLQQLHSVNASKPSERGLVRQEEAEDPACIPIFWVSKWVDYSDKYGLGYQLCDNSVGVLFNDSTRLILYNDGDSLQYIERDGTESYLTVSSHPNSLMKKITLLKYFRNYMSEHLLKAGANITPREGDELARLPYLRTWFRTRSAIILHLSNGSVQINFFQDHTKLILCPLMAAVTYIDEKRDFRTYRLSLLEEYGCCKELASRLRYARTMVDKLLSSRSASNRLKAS
HP1b binding inh – HP1-beta chromodomain-methylated histone interaction inhibition. AlphaScreen HP1-beta / biotin-H3K9me3 peptide binding. Potency, µM (highest dose often 114 µM), inactives show at the top dose activity change, negative = inhibition, hits mostly inhibitors. hit rate 0.56% among 390,000. AID 540317; further: nearly all actives have a fitted effect of over 70% in size
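HP1-beta protein (50 nM final) preincubated 30 min at room temperature with biotinylated H3(1-18)K9me3 peptide (50 nM) in PBS pH 7.4, 0.01% Tween-20, then compound added for 30 min. AlphaScreen streptavidin donor/nickel chelate acceptor beads (10 ug/mL final), 30 min dark, luminescence read.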
BAZ2B block – blocks human BAZ2B. hit rate 4.4% among 360,000. Potency, µM (series often up to 114 µM), inactives show at the highest dose activity change, negative = inhibition, most hits filed as inhibitors. Q9UIF8. AlphaScreen BAZ2B-H3K14Ac peptide displacement. AID 504333; further: on the % scale 0 is the no-effect control and ±100 the full control effect; nearly all actives have a fitted effect of over 60% in size
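Protein-peptide AlphaScreen: BAZ2B 50 nM, b-H3K14Ac 50 nM, 1x PBS pH 7.4 + 0.01% Tween-20. Preincubation 30 min RT; cpd 30 min RT (top 110 uM); beads 20 min RT, light-protected.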
Sfp PPTase inh – Sfp phosphopantetheinyl transferase inhibition; Q9F4F7; Biochemical Sfp PPTase activity, qHTS; Potency, µM, without a hit: largest response in the series, negative = inhibition, actives largely listed as inhibitors; hit rate 3.5% among 310,000;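 further: the enzyme is Sfp with the accession as filed and its product quenches rhodamine fluorescence; 0% = enzyme reaction without inhibitor and -100% = no enzyme wells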
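After 15 min at room temperature with compound, 15 nM Sfp received 5 uM rhodamine-CoA plus 12.5 uM BHQ-2-ybbR (50 mM Hepes pH 7.6, 10 mM MgCl2). Rate came from the fluorescence difference over 30 min, ex 525/em 598 nm.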
G9a inh – inhibitors of human histone lysine methyltransferase G9a. G9a H3K9 monomethylation, AlphaScreen, 2 h. Potency, µM (doses to about 102 µM), for inactives: at the top dose activity, negative = inhibition, hits mostly inhibitors. Q96KQ7. hit rate 8.8% among 350,000; further: on the % scale 0 is the no-effect control and ±100 the full control effect; nearly all actives have a fitted effect of over 75% in size
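Methyltransferase reactions run at room temperature for 2 h (20 nM enzyme, 500 nM biotin-H3K9 peptide, 20 uM SAM) after a 15 min compound preincubation; product detected by AlphaScreen beads and anti-H3K9me1 antibody.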
* = called active by the depositor; ? = inconclusive; . = no result shown; [ ] = dose if it differs, or a comment. Hits are enriched below; roughly 12% of the tested compounds scored in any of these assays. The call rests on the fitted dose curve; in most records, active means well fitted curve in the direction sought with a large enough effect; inconclusive means small, poorly fitted or top-dose-only effect, or another doubt; inactive means no such curve, though single readings can be large; an effect the other way counts as inactive or inconclusive. Potency means the concentration at half of the fitted maximal effect.

SMILES | JMJD2A Tudor inh | PLK1 PBD block | HP1b binding inh | BAZ2B block | Sfp PPTase inh | G9a inh
COc1cc(NC(=O)CCCN2C(=O)CCn3nc(-c4cn(C)c5ccccc45)cc32)cc(OC)c1 | -33% | . | 19%[57 µM] | -31% | . | -9%[59 µM]
Cc1ccc(-n2[nH]c(=O)c(-c3ccccn3)c2C)cc1 | -31% | -10% | 6% | 45µM* | 1% | -1%
Cc1ccc(C)c(Cn2c(=O)cc(C)c3c(C)nn(C)c32)c1 | 25% | . | 79% | 18% | . | 38%[59 µM]
COc1ccc(OC)c(CCNC(=O)c2cc3cccc4c3n2CC(C)S4)c1 (stereo unspecified) | -32% | . | 25% | -38% | . | ?
COc1cc(C2c3c(oc4cc(C)c(C)cc4c3=O)C(=O)N2CCCN2CCOCC2)ccc1O (stereo unspecified) | -20% | . | -10% | -14% | . | 28µM*
CCOc1ccc(-n2c(=O)c3sc4ccccc4c3n(Cc3ccc(F)cc3)c2=O)cc1 | -11% | . | 43% | -17% | . | 2%[59 µM]
O=C(COc1ccccc1)Nc1nnc(-c2ccc3c(c2)CCCC3)o1 | -16% | -13% | 44% | -2% | 11% | 1%[59 µM]
COc1cc(C(=S)N2CCOCC2)ccc1OC(=O)c1ccccc1[N+](=O)[O-] | ? | -23% | -13% | -12% | -15% | .
COc1ccc(-c2csc3nc(-c4cccnc4)nc(N4CCC(C(N)=O)CC4)c23)cc1OC | -29% | ? | 4% | -32% | -32% | ?
CCOC(=O)c1c(-c2ccccc2)csc1NC(=O)CSc1ccccc1 | 38% | -1% | 52% | 45% | -8% | 29%[59 µM]
CCOC(=O)c1c(C)oc2c1c(C(c1ccccc1)N1CCOCC1)c(O)c1ccccc12 (stereo unspecified) | -31% | -23% | -15% | -33% | 6% | ?
COC(=O)/C=C1\S/C(=N/NC(=O)c2ccccc2)NC1=O | -19% | -3% | 33% | ? | -5% | ?
COc1ccc(C2=NN(c3nc(-c4ccccc4)c(CC(=O)O)s3)C(c3ccco3)C2)cc1 (stereo unspecified) | 79µM* | 11µM* | -14% | 50µM* | 14µM* | 14µM*
Cc1ccccc1CN1C(=O)C(O)(CC(=O)c2cccc(Br)c2)c2ccccc21 (stereo unspecified) | -32% | . | 39% | 1% | . | 13%[59 µM]
COc1ccc(NC(=O)c2c(C)oc3ccc(O)c(CN4CCCCCC4)c23)cc1Cl | -31% | . | -4% | ? | . | -29%[59 µM]
O=C(C1CCCO1)N1CCN(S(=O)(=O)c2ccccc2)CC1 (stereo unspecified) | -11% | -8% | 48% | -4% | 9% | ?
O=[N+]([O-])c1ccccc1/C=C/CN1CCN(Cc2ccc3c(c2)OCO3)CC1 | 22µM* | -20% | ? | ? | -12% | .
COc1ccc(C(=O)NC(=S)N(C)C2CCCCC2)cc1Br | ? | -7% | 9% | ? | 2% | 16%
Cc1cc(C)cc(NC(=O)CSc2nc(-c3cccc(Cl)c3)nc3c2Cc2c(CO)cnc(C)c2O3)c1 | 8% | . | 49% | 50µM* | . | 1%[59 µM]
NC(=O)C1CC2(NC(=O)NC2=O)c2cc(F)ccc2O1 (stereo unspecified) | . | . | . | . | 8% | -2%[12.7 µM]
CN(C)C(=O)CSc1ccc(S(=O)(=O)N2CCOCC2)cn1 | -11% | -10% | 26% | 9% | . | -3%[12.7 µM]
Cc1onc(-c2ccccc2)c1C(=O)NC(=S)Nc1sc2c(c1C#N)CCC(C)C2 (stereo unspecified) | -31% | 9.5µM* | -1% | ? | -6% | 3.5µM*
CCN(CC)c1ccc(/C=C/c2cccc[n+]2C)c(OC)c1 | 18µM* | 51% | -18% | 50µM* | -1% | 35µM*
CCN(CC)S(=O)(=O)c1cccc(-c2n[nH]c(=S)n2Cc2ccccc2)c1 | ? | 2% | 37% | -36% | -23% | 0.89µM*
Cn1nnc(NC(=S)NC(=O)c2cc(Cl)ccc2Cl)n1 | -5% | -26% | -3% | ? | 50µM* | 3.5µM*
SMILES | JMJD2A Tudor inh | PLK1 PBD block | HP1b binding inh | BAZ2B block | Sfp PPTase inh | G9a inh
CCOc1nc(-c2ccccc2)c2cc(C)ccc2n1 | 7% | 3% | 43% | 41% | -2% | 114%
Cc1ccc(S(=O)(=O)N/N=C\c2cc([N+](=O)[O-])ccc2Cl)cc1 | -25% | -24% | 5% | -36% | 25% | 2.8µM*
CC(CCc1ccccc1)NS(=O)(=O)c1ccc(Cl)c(C(=O)O)c1 (stereo unspecified) | ? | 24µM* | 9% | -12% | 7% | ?
Cc1ccc(C2NC(=O)c3sc(=S)n(-c4ccccc4)c3N2)cc1 (stereo unspecified) | -11% | -14% | 34% | -12% | 40µM* | ?
COc1ccc(-n2c(COc3ccccc3)nnc2SCC(N)=O)cc1 | -32% | -6% | 48% | -4% | 7% | 45µM*
CN(Cc1ccc(OCC(O)CN2CCCCC2)cc1)Cc1ccnc2ccccc12 (stereo unspecified) | -31% | -4% | -1% | -27% | -5% | 50µM*
COc1cc(C(c2oc(CO)cc(=O)c2O)c2oc(CO)cc(=O)c2O)cc(OC)c1OC | ? | -10% | 55% | 50µM* | -25% | 11µM*
CN(C)c1ncc(CN2CCC(C(=O)Nc3ccc(-n4cccn4)cc3)CC2)s1 | -10% | 4% | 14% | 1% | 13% | 17%
CC(C)[C@H](O)C1=CCCCC1=O | . | . | . | . | 2% | .
CCCCCNC(=O)c1ccc2c(=O)[nH]c3c(C(=O)NCC4CCCO4)sc(=S)n3c2c1 (stereo unspecified) | -33%[57.1 µM] | 27µM* | ? | -39% | 50µM* | ?
NS(=O)(=O)c1ccc(CCNCc2ccccc2OCc2ccc(F)cc2)cc1 | -8% | -6% | 0% | -13% | -12% | 16%
COc1ccc(N2CCN(CC(=O)Nc3ccc(C)cc3)CC2)cc1 | -26% | 2% | -4% | ? | -6% | .
CS(=O)(=O)Nc1cccc(C2=NN(S(=O)(=O)c3ccccc3)C(c3ccco3)C2)c1 (stereo unspecified) | ? | 30µM* | ? | -21% | 56µM* | 50µM*
CCOC(=O)CSc1nc2c([nH]c3ccccc32)c(=O)n1-c1ccc(OC)cc1 | 20µM* | . | 6% | -4% | . | 3%[59 µM]
CCN(c1ccccc1)c1ncnc2c1cnn2-c1ccc(C)cc1C | -5% | . | 45% | 13% | . | -7%[59 µM]

Bioassay records as filed in PubChem BioAssay.
